Measurements reported in paper PMC4336329 (PLoS ONE, 2015).
The campaign covered roughly 310,000 compounds. About 14,000 (4.5%) showed an effect of 50% or more. The effect is printed as a negative number. This is one part of a sample in which strong results are shown more often than they occur.

Target: human ether-à-go-go-related gene (hERG) potassium channel (human, UniProt Q12809)
Assay: primary screen, population patch clamp on CHO cells stably expressing hERG; higher = less effect of the substance
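Further: peak tail current of the secondary pulse compared with the same well before compound.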

Sequence of human ether-à-go-go-related gene (hERG) potassium channel (Q12809 whole entry, looked up): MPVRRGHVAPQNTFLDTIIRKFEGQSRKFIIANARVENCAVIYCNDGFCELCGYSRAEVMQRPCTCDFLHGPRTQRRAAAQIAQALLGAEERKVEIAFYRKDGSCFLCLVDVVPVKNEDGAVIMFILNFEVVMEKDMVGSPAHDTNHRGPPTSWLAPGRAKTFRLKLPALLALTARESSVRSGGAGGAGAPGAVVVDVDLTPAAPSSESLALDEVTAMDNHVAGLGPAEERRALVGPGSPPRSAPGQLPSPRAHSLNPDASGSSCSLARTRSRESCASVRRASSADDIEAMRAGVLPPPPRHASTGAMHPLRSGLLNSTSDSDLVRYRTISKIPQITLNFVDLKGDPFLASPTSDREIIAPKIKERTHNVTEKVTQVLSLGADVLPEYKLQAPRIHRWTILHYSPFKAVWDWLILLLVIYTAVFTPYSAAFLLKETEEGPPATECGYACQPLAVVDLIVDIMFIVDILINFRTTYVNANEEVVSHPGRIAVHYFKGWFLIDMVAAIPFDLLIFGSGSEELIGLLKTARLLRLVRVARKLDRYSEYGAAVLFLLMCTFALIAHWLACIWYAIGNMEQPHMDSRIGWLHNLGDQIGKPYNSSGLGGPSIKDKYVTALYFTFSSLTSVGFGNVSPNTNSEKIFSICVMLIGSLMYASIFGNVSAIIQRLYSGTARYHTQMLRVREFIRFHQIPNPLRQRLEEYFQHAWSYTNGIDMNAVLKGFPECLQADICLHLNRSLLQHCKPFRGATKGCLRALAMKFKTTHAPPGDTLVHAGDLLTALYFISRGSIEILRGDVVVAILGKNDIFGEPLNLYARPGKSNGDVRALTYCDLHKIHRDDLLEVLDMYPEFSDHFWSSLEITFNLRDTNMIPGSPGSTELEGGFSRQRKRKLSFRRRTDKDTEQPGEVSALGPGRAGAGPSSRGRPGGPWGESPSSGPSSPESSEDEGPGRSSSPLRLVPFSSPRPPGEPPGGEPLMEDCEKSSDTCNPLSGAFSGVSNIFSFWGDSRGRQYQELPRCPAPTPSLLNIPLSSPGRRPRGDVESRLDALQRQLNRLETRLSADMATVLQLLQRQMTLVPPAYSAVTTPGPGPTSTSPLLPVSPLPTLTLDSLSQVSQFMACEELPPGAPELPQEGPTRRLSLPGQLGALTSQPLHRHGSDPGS

Row | SMILES | hERG current change (%, negative = inhibition) at 10uM [%]
1 | COc1ccc(CNC(=O)C2CC(=O)N(C3CCCC3)C2)cc1 (stereo not shown) | -8.14
2 | Cc1ccc(S(=O)(=O)c2cc3c(=O)n4ccccc4nc3n(CCCN3CCOCC3)c2=N)cc1C | -36.8
3 | COc1ccc(OCCCC(=O)Nc2ccc(N3CCCCC3)cc2)cc1.Cl | -1.87
4 | COC(=O)c1nc(N)sc1-c1ccc(OC)cc1 | 10.3
5 | Cc1cc(OCC(=O)NC2CCS(=O)(=O)C2)c2c3c(c(=O)oc2c1)CCC3 (stereo not shown) | -3.87
6 | O=C1NC(=O)C2(Cc3cc([N+](=O)[O-])ccc3N3CCN(C(=O)c4ccccc4)CC32)C(=O)N1 (stereo not shown) | 23
7 | O=C(Nc1ccc(Cl)cc1)N(CCCN1CCOCC1)Cc1cccs1 | -70.7
8 | Nc1c(C(=O)NCc2ccc(F)cc2)c2nc3ccccc3nc2n1CCCN1CCOCC1 | 0.0395
9 | Cc1ccc(-n2[nH]c(C)c(C=Nc3cc(C)ccn3)c2=O)cc1 | -1.12
10 | CC(C(=O)Nc1ccc(Br)cc1C(=O)c1ccccc1)N1CCCCC1 (stereo not shown) | -24.8
11 | O=C(NN1C(=O)c2ccccc2NC1c1ccoc1)c1ccc([N+](=O)[O-])cc1 (stereo not shown) | -41.8
12 | CS(=O)(=O)N1CCc2cc(S(=O)(=O)N3CCCCC3)ccc21 | -14.8
13 | CCc1ccc(OCC(O)CN2CCN(c3ccccc3)CC2)cc1.Cl (stereo not shown) | -60.3
14 | O=C(NCC1CCN(c2ccc(S(=O)(=O)N3CCOCC3)cc2)CC1)c1ccc(Cl)cc1 | -57.2
15 | O=C(OCC(=O)N1CCCC1=O)c1nc(Cl)c(Cl)c(Cl)c1Cl | -60.4
16 | O=c1c(C=NCC2CCCO2)c(-c2ccccc2)[nH]n1-c1ccc([N+](=O)[O-])cc1 (stereo not shown) | 7.58
17 | CN(C)CC(CCCCC(CN(C)C)C(=O)c1ccccc1)C(=O)c1ccccc1 (stereo not shown) | 9.78
18 | O=C(CN1CCOCC1)N1CCN(c2nnc(-c3ccccc3)c3ccccc23)CC1 | 7.35
19 | COCCCNc1nc2nonc2nc1N1CCN(C2CCCC2)CC1 | -20.2
20 | O=C(COc1ccc(F)cc1)Nc1cc(S(=O)(=O)N2CCCCC2)ccc1N1CCCCC1 | 9.98
21 | Cc1ccc(N2CC(C(=O)Nc3ccc(S(=O)(=O)N4CCCC4)cc3)CC2=O)cc1C (stereo not shown) | 6.52
22 | CCCCN(CCCC)CC(O)COc1ccccc1Br.Cl (stereo not shown) | -40.6

Row | SMILES | hERG current change (%, negative = inhibition) at 10uM [%]
23 | CCN(CC(=O)NCCc1ccc(F)cc1)Cc1nc2ccccc2c(=O)[nH]1 | -50.7
24 | Cc1ccc(O)c(C2=Nc3ccccc3N=C(c3cccc([N+](=O)[O-])c3)C2)c1 | 20.9
25 | O=C(OCc1cc(-c2ccccc2)no1)c1ccc2ccccc2n1 | 12.2
26 | O=C(Nc1ncc2c(n1)CC(c1ccc(Cl)cc1)CC2=O)c1ccco1 (stereo not shown) | -71.6
27 | Clc1ncccc1-c1nc2ccccc2n1Cc1ccccc1 | -33.5
28 | O=C(Nc1ccc(Cl)c(Cl)c1)N1CCC(N2CCCCC2)CC1 | -63.5
29 | CC(=O)N=c1c(C#N)cc2c(=O)n3ccccc3nc2n1CCCOC(C)C | -13.6
30 | CCCCn1c(C)c(C(=O)OCC)c2c(CN3CCCC3)c(O)ccc21 | -72
31 | O=C(NCC1CCCO1)c1ccc2c(=O)n(Cc3ccc(Cl)cc3)c(=S)[nH]c2c1 (stereo not shown) | 6.02
32 | O=[N+]([O-])c1ccc(N2CCN(C(=S)Nc3ccc(F)cc3F)CC2)cc1 | -18.5
33 | CCCCCC(=O)N1CCN(c2ccc(C(C)=O)cc2F)CC1 | -60.9
34 | COc1ccccc1N1CCN(CC(=O)Nc2ccc3c(c2)OCCO3)CC1 | -6.03
35 | COc1cccc(NC(=O)N2CCC(N3CCCCC3)CC2)c1 | -7.99
36 | N#Cc1nc(-c2ccco2)oc1N1CCOCC1 | 4.48
37 | Cc1onc(-c2c(Cl)cccc2Cl)c1C(=O)NC(=S)N1CCOCC1 | 6
38 | O=C(O)CN1C(=O)c2ccc(Oc3ccc([N+](=O)[O-])cc3)cc2C1=O | 23.2
39 | CCOc1ccc(C(=O)N2CCCN(C(=O)c3ccc(OCC)cc3)CC2)cc1 | -71.8
40 | Cc1n[nH]c(=O)nc1N1CCc2ccccc2C1 | 4.47
41 | Cc1ccc(-c2nc(CSCC(=O)N3CCN(c4ccccn4)CC3)c(C)o2)cc1 | -25
42 | Cc1nn(-c2ccccc2)c(C)c1NC(=O)COC(=O)c1cccc(OC(F)F)c1 | -38.1
43 | O=C(NCC1CCCN(Cc2cccc(F)c2)C1)c1cccc2ccccc12 (stereo not shown) | -17.6
44 | Cc1ccc(C2NC(=O)NC3=C2CCc2ccccc23)cc1 (stereo not shown) | 2.59

Row | SMILES | hERG current change (%, negative = inhibition) at 10uM [%]
45 | CCN(CC)CCOC(=O)C(Cc1cccc2ccccc12)CC1CCCO1.O=C(O)C(=O)O (stereo not shown) | -53.8
46 | Cc1ccnc(-n2c(C)cc(/C=C3\C(=O)NC(=S)N(C)C3=O)c2C)c1 | 12.9
47 | CCCC(=O)Nc1c2c(nc3ccccc13)N(c1ccccc1)CC2 | -1.55
48 | COc1ccc2sc3ccccc3c(=O)c2c1 | -10.1
49 | CC(Sc1nnc(Cc2cccs2)n1C1CCCCC1)C(=O)NCc1ccco1 (stereo not shown) | -5.59
50 | Cc1cccc(NC(=O)CN(C)CC(=O)NC(c2ccccc2)c2ccccc2)c1C | -30.5
51 | CCOC(=O)[C@H]1[C@H]2COc3cc(OC)ccc3[C@@H]2N2C(=O)CN(Cc3ccc(OC)cc3)C(=O)[C@@]12C | -1.96
52 | CCC1CCCCN1CCCNC(=O)c1ccc2nc(N3CCC(C)CC3)sc2c1 (stereo not shown) | -64.5
53 | c1coc(CNc2ncnc3sc4c(c23)CCCCC4)c1 | -39.4
54 | O=C(Nc1ccc(OCC(=O)N2CCOCC2)cc1)Nc1cccc(Cl)c1 | -7.18
55 | COC(=O)Cn1c(C)c(C(C)=O)c(C(C)=O)c1C | 14.1
56 | Cc1cnccc1CN(C)C(=O)CC1C(=O)NCCN1CC1CCCCC1 (stereo not shown) | -4.59
57 | O=C(Nc1cc(Cl)ccc1O)C1CC(c2ccccc2Cl)=NO1 (stereo not shown) | 20.3
58 | CC(Cc1ccsc1)NCc1cn[nH]c1-c1ccc(F)cc1F (stereo not shown) | -66.3
59 | Nc1cccc(-c2cc3ccccc3oc2=O)c1 | 6.38
60 | Cc1cc(OCCN2CCCC2)ccc1[N+](=O)[O-].O=C(O)C(=O)O | -9.82
61 | CCOC(=O)c1cc(-c2cccnc2)nn1-c1ccccc1 | 9.52
62 | O=C1C2CCCN2C(=O)N1CCCCN1CCN(c2cccc(Cl)c2)CC1 (stereo not shown) | -65.6
63 | Cl.c1ccc2c(c1)N1CCCN=C1N2CCN1CCCCC1 | -62.8
64 | Cc1ccccc1NC(=O)NCc1ccc2c(c1)OCO2 | 11.6
65 | O=C(CN1CCCN(S(=O)(=O)c2ccc(F)cc2)CC1)Nc1ccccc1Br | -49.1
66 | O=C1COc2ccc(C(=O)CSc3nnc(NCc4ccccc4)s3)cc2N1 | -9.48

Row | SMILES | hERG current change (%, negative = inhibition) at 10uM [%]
67 | CCOc1ccc(N(C)S(=O)(=O)c2ccc3[nH]cc(C(=O)NCCCOC)c(=O)c3c2)cc1 | 3.51
68 | CSc1ccc(C(=O)C2CCCN(Cc3cccn3-c3cccnc3)C2)cc1 (stereo not shown) | -65.1
69 | CC1CN=C(NCc2ccc(F)cc2)S1 (stereo not shown) | -8.5
70 | CCCC1=Nc2cc(C(=O)NCc3ccco3)ccc2Sc2ccccc21 | 1.84
71 | NC(=O)C1(N2CCCCC2)CCN(C(=O)c2ccc(C#CC3(O)CCCCC3)cc2)CC1 | -6.21
72 | COc1cccc(NC(=O)Nc2ccccc2C(N)=O)c1 | 1.99
73 | COc1ccc(NC(=O)CC2SC(=O)NC2=O)cc1 (stereo not shown) | 26.8
74 | COc1cc(OC)cc(C(=O)Nc2cccc(NC(C)=O)c2)c1 | -1.56
75 | O=C(c1ccccc1CCc1ccccc1)N1CCCC1 | 9.12
76 | COC(=O)c1sc2nc(SCc3cccc(Cl)c3)n(N)c(=O)c2c1C | 1.39
77 | Cc1nc2ccccc2c(=O)n1-c1ccccc1[N+](=O)[O-] | 17.2
78 | COC(=O)CNC(=O)CNC(=O)Nc1ccccc1Cl | 9.2
79 | CC(NC(=O)CCNC(=O)c1ccco1)c1ccc(F)cc1 (stereo not shown) | 12.3
80 | O=C(NCCCN1CCOCC1)c1ccc(Sc2ccccc2Cl)c([N+](=O)[O-])c1 | -22.7
81 | CCN1C(=O)c2cccc3c(S(=O)(=O)N(C(=O)c4ccncc4)c4ccc(OC)cc4)ccc1c23 | -7.51
82 | CCOC(=O)N1CCN(c2ccc(C(C)=O)cc2F)CC1 | 5.68
83 | O=C(NCc1cccs1)C1CCCN1C(=O)Nc1ccccc1 (stereo not shown) | 21
84 | Cc1cc(C)n2nc(C(=O)Nc3cccc(S(=O)(=O)N(C)c4ccccc4)c3)nc2n1 | -68.3
85 | O=C(Nc1ccc2c(c1)OCCO2)c1ccc(Br)cc1 | -3.81
